Assay outcomes (PubChem)
UHRF1 MBD2 ctr – blocks human UHRF1 binding to methylated DNA. Q96T88. inhibition, % at 4.4 µM. UHRF1 binding to methylated oligo, TR-FRET. hit rate 0.75% among 370,000; in the data active = inhibition above about 21%;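 note: UHRF1 SRA domain binding a hemimethylated CpG hairpin DNA probe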
MBD2 DNA inh – MBD2-methylated oligo binding inhibition; TR-FRET, MBD2 binding to methylated oligonucleotide; hit rate 0.31% among 370,000; Q9UBB5; inhibition, % at 4.4 µM; in the data active = inhibition above about 13%
PRMT1 inh – inhibitors of human PRMT1 | hit rate 1.3% among 370,000 | AID 652257 | recombinant PRMT1, activity-based probe fluorescence polarization | inhibition, % at 2.79 µM;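 active = inhibition above about 21% made by adding two undisclosed values, limit read from the data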
Target sequence (Q99873 whole entry, looked up): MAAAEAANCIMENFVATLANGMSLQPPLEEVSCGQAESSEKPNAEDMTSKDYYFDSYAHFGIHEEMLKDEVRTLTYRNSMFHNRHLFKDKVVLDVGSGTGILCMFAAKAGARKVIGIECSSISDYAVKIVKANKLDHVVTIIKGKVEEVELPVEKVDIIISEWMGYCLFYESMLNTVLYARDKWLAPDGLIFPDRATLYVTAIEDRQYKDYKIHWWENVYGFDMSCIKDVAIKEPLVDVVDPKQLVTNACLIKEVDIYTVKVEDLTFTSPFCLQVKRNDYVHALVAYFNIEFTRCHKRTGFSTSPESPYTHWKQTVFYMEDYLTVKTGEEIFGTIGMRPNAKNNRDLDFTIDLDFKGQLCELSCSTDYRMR
LEDGF integ inh – blocks HIV-1 LEDGF/p75-dependent DNA integration; hit rate 0.64% among 370,000; TR-FRET IN-LEDGF/p75 DNA integration, Eu/Cy5; inhibition, % at 3.7 µM;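 active = inhibition above the screen-wide mean plus 3 SD, cut at about 13% in these data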;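 note: signal is the Cy5 over europium emission ratio at 671 and 618 nm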
PRMT1 inh conf – PRMT1 (human) inhibition, FP confirmation; shares compounds with PRMT1 inh; recombinant His-PRMT1, activity-based probe fluorescence polarization; inhibition, % at 2.79 µM; hit rate 42% among 3,300;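 active = mean inhibition across replicates above the hit cutoff derived for the earlier primary screen, cut at about 22% in these data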
Each line names hits and unclear results; the compound was inactive in the other large screens (follow-up assays come after a bar, where shown). Hits are enriched below; roughly 2.5% of the tested compounds scored in any of these assays.

CCc1ccc(/C=C2/Sc3ccccc3N(CC(=O)NCC3CCCO3)C2=O)cc1 (configuration not stated)	none
CC(C)Oc1ccc(Br)cc1/C=N\NC(N)=S	PRMT1 inh 38.9 | PRMT1 inh conf inactive
O=C1CC(N2CCN(c3ccc(F)cc3)CC2)C(=O)N1Cc1cccs1 (configuration not stated)	none
CC(=O)OCC1=C(C(=O)O)N2C(=O)C(NC(=O)C(C)Cn3cc(Cl)cn3)C2SC1 (configuration not stated)	none
COc1ccc(S(=O)(=O)N(C(C)=O)c2ccc3oc(=O)sc3c2)cc1	PRMT1 inh 94 | PRMT1 inh conf 64
CC(C)(C)C(=O)OC12CCCN(C1)/C(=C/c1ccc(Cl)cc1)C2 (configuration not stated)	none
COc1cccc(CN(C)C(=O)CSCC(=O)Nc2cccc(C)c2)c1OC	none
Oc1c(C=NCc2ccccc2)sc2ccccc12	PRMT1 inh 43 | PRMT1 inh conf 34
O=C(CSc1ccc(Br)cc1)NCC1(N2CCCCC2)CCCCC1	none
Cc1ccc(/C=C/C(=O)Nc2cccc3ncccc23)o1	PRMT1 inh 69 | PRMT1 inh conf 28
COc1ccccc1-c1nnc2sc(COc3ccc(Cl)cc3Cl)nn12	none
COc1ccccc1CN1C(=O)C(Cc2ccccc2)ON=C1c1ncccc1C (configuration not stated)	none
CCN1CCN(c2ccc(S(=O)(=O)N3CCOCC3)cc2NC(=O)CC(NC(C)=O)c2ccccc2)CC1 (configuration not stated)	none
Cc1cc2cc(CNC(=O)c3ccc(Br)o3)ccc2n1C	PRMT1 inh 36 | PRMT1 inh conf inactive
Cn1c(NCC2CCCCC2)nc2cc(-c3ccsc3)sc2c1=O	none
O=c1oc2c(CN3CCCCC3)c(O)ccc2cc1-c1nc2ccccc2[nH]1	none
CCn1c(=O)[nH]c2ccccc2c1=O	none
Cc1ccc(-c2nc3cnccn3c2Nc2ccccc2)o1	PRMT1 inh 66.8 | PRMT1 inh conf inactive
CCOC(=O)c1c(NC(C)=O)sc2c1CCC(C=O)=C2Sc1ccccc1	PRMT1 inh 31.2 | PRMT1 inh conf inactive
CCOC(=O)c1ccc(NC(=S)N2CCSC2c2c(F)cc(F)cc2F)cc1 (configuration not stated)	PRMT1 inh 89.1 | PRMT1 inh conf inactive
Cc1ccc(S(=O)(=O)N2CCN(C(=O)CN3CCN(c4ccc(O)cc4)CC3)CC2)cc1	PRMT1 inh 34 | PRMT1 inh conf inactive
COc1ccc(/C=C2\SC(=S)N(CC(=O)OCC(=O)Nc3ccc([N+](=O)[O-])cc3OC)C2=O)cc1	none
FC(F)(F)c1ccccc1NC(=S)OCCN1CCCC12CCC(c1ccccc1)CC2 (configuration not stated)	PRMT1 inh 42 | PRMT1 inh conf 25
CCC(=O)Nc1nc(-c2ccc3c(c2)OCCO3)cs1	none
Cc1nnc(NC(=O)C23CC4CC(CC(C4)C2)C3)s1	none
O=C(NC(=S)NC1CCSC1=O)c1ccccc1Cl (configuration not stated)	PRMT1 inh 26 | PRMT1 inh conf inactive
Cc1ccc(-c2nc3c4ccccc4ccn3c2Cc2ccsc2)cc1	none
O=c1cc(-c2ccc(O)cc2)oc2c([C@@H]3O[C@H](CO)[C@@H](O)[C@H](O)[C@H]3O)c(O)c([C@@H]3O[C@H](CO)[C@@H](O)[C@H](O)[C@H]3O)c(O)c12	none
CSCC[C@H](CO)NC(=O)[C@H]1O[C@@H](n2cnc3c(N)ncnc32)[C@H](O)[C@@H]1O	none
CC(=O)N[C@@H](Cc1c[nH]c2ccccc12)C(=O)OCC(=O)Nc1cc(C)on1	none
COc1ccc(C=NNC(=O)Cc2cc(=O)[nH][nH]2)c(OC)c1	none
O=C(NNC(=O)C1CCN(c2ncccn2)CC1)c1ccc(Cl)cc1	none
Cc1ccc(/C=C/C(=O)Nc2nn[nH]n2)o1	PRMT1 inh 36 | PRMT1 inh conf 55
Nc1c(C(=O)Nc2ccccc2F)sc2nc(-c3ccco3)ccc12	PRMT1 inh 46.5 | PRMT1 inh conf 41.6
O=C(CC(SCCO)c1ccc(F)cc1)c1ccco1 (configuration not stated)	PRMT1 inh 33 | PRMT1 inh conf 30
Cc1ccc(C)c(S(=O)(=O)Nc2ccc3scnc3c2)c1	PRMT1 inh 35 | PRMT1 inh conf inactive
O=C(CC1Sc2ncnn2C1=O)Nc1ccccc1 (configuration not stated)	PRMT1 inh 76.5 | PRMT1 inh conf 74.2
COC(=O)C1=C2SC(C)C(=O)N2C(N)=C(C#N)C1c1cc(OC)c(OC)c(OC)c1 (configuration not stated)	PRMT1 inh 31 | PRMT1 inh conf inactive
COCCn1c(C)cc(C(=O)CSc2ccc(NC(C)=O)cc2)c1C	PRMT1 inh 24.8 | PRMT1 inh conf 24.5
Cc1ccc(/C=C2\C(=O)Nc3ccccc32)o1	PRMT1 inh 60 | PRMT1 inh conf inactive
O=C1CC(N2CCC(C(=O)N3CCCCC3)CC2)C(=O)N1 (configuration not stated)	PRMT1 inh 62 | PRMT1 inh conf inactive
CC1CN(S(=O)(=O)c2ccc(C(=O)Nc3nccs3)cc2)CC(C)O1 (configuration not stated)	none
CC1(c2ccc(Cl)cc2)NC(=O)CS1 (configuration not stated)	none
O=C(COC(=O)CCCNC(=O)c1ccc(Cl)cc1)NCc1ccccc1Cl	none
CN1CCCC(C)(C(=O)Nc2ccc3scnc3c2)C1 (configuration not stated)	none
O=C(CN1CCN(c2ccc(O)cc2)CC1)NC(c1ccccc1)c1ccccc1	PRMT1 inh 25 | PRMT1 inh conf inactive
O=C(CN1CCN(c2ccc(O)cc2)CC1)NCC(=O)Nc1ccc(F)c(F)c1F	PRMT1 inh 37 | PRMT1 inh conf inactive
Cc1ccc(-c2nc3ccccn3c2Nc2ccccc2)o1	PRMT1 inh 49.2 | PRMT1 inh conf inactive
COC(=O)c1cc(-c2ccc(-c3ccccc3)c(F)c2)c(=O)n2c1CCC2	none
COc1ccc(C=Nn2c(-c3n[nH]c4c3CCC4)n[nH]c2=S)cc1OCc1ccccc1	none
O=C(O)c1ccccc1C1=Nc2ccc(O)cc2Oc2cc(O)ccc21	PRMT1 inh 47.5 | PRMT1 inh conf 65.4
COc1cc2c(cc1OC)CN(C1CC(=O)N(c3c(C)cccc3C)C1=O)CC2 (configuration not stated)	PRMT1 inh 32 | PRMT1 inh conf inactive
O=C(CCNS(=O)(=O)c1ccccc1C(F)(F)F)NNC(=O)C1COc2ccccc2O1 (configuration not stated)	none
COc1ccc(-c2cn(-c3ccccc3)nc2CO)cc1	none
Cc1nnc(SCC2=C(C(=O)O)N3C(=O)C(NC(=O)COc4ccccc4)C3SC2)s1 (configuration not stated)	PRMT1 inh 38 | PRMT1 inh conf 69
CCCCCOC(=O)c1c(N)n(CCOC)c2nc3ccccc3nc12	none
COc1cc2c(cc1CNC[C@H]1O[C@@H](n3ccc(N)nc3=O)[C@H](O)[C@@H]1O)OCO2	none
CCN(CC)C(=S)SCC(=O)Nc1nc(=O)c2ccccc2s1	PRMT1 inh 44 | PRMT1 inh conf inactive
